A number with no mark means an inactive call.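 Rule for the calls: active = MAPPIT score above the 99th percentile of random reference set scores in the same batch; inactive = at or below it.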
How the values were obtained:
Experiment in all cases: MAPPIT interaction score (arbitrary units); higher = stronger binary interaction signal, active = hit call of the paper
Six4 = details: MAPPIT configuration: N-N; pair source set: Lit-BS-16
Rpt2 = details: MAPPIT configuration: N-N; pair source set: screen_1
Sarm = details: MAPPIT configuration: N-N; pair source set: Curagen_low_conf
Sirt2 = details: MAPPIT configuration: N-N; pair source set: Finley_Y2H
Sas10 = details: MAPPIT configuration: N-N; pair source set: Finley_Y2H
grau = details: MAPPIT configuration: N-N; pair source set: Lit-BM-16
Sce = details: MAPPIT configuration: N-C; pair source set: Lit-BM-16
Shmt = details: MAPPIT configuration: N-N; pair source set: Curagen_high_conf
Sid = details: MAPPIT configuration: N-N; pair source set: Curagen_high_conf
Xbp1 = details: MAPPIT configuration: N-N; pair source set: Curagen_low_conf
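Note: HEK293T cells with Epo stimulation, STAT-responsive firefly luciferase reporter, fold induction versus unstimulated cells divided by the larger fold induction of two negative controls lacking either bait or prey.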

B1: CG30031 (protein)
chain: MLKFVILLSAVACALGGTVPEGLLPQLDGRIVGGSATTISSFPWQISLQRSGSHSCGGSIYSSNVIVTAAHCLQSVSASVLQIRAGSSYWSSGGVTFSVSSFKNHEGYNANTMVNDIAIIKINGALTFSSTIKAIGLASSNPANGAAASVSGWGTLSYGSSSIPSQLQYVNVNIVSQSQCASSTYGYGSQIRSTMICAAASGKDACQGDSGGPLVSGGVLVGVVSWGYGCAYSNYPGVYADVAALRSWVISNA
Q: B1 was tested. Which MAPPIT interaction score (Six4) did it give?
A: The MAPPIT interaction score was -0.185.

B2: CG12096 (protein)
chain: MEMEDNWWVTKLKALESKPQRLDALTAMNSAIAKEAALPRQIIERLLTTDQLYDCANPAADSHVPKDQAVDVTLELLCHCLDQLAMDTADEQLSSLLRRGLTHSNPALRAQVLASLFKKLLRQLTVGQVLTLPNNELIFLILDELKQPDTQSTSLAINILSIVLPQRISNADVQAKLVQLLKQNEIVRCRAYELAVVLAKKSATLLSDVTFILDAALSELDNDDVLLQASVMELLVPLAEQNHGLSYMERRRVLDIISYRVQRVEEHPLDALLVPSIMKFFGKISVYQPLKIIGGYPHMLACLFMQLQSEDESILPTAMDTLANLATTPQGKILLNMHFSGAMEKSFKKYGSHTKKLSAHIKKRLLNSLDVIYDFKTPPATEIINIGKNWYECFAGGAHANIIMDLINTPFPDLQMAALSFLKTICKYNWGIVALKNTGGAVEFLLSRQKDLHRDIKYMKWQIMEILSASAEFSPTETIRFTAYVNEGPYHVQADLDVATEPQGNA
Q: With B2 as the binder, how does the MAPPIT interaction score (Rpt2) read?
A: Its MAPPIT interaction score is 5.01 (active).

B3: mRpL24 (protein)
chain: MRLTQYLASKLKNFSNLPKEYIERSKKQVYWQTPKEINYLPRTVERKRFRYTTNRSWTGQFRQQNMPGTVRRKVLVEPIEDWSFFRGDRIEVLVGKDKGKQGIVTQVIPERNWVIVEGLNWHYRKVGGEKEFPGIIIKSEAPLHVTKDIRLVDPSDLQGTDFEWRFTEEGEKVRVSLRSGRIIPIPETNNQTHDYKTPNAYIEREKDTPGAVVGEITFQPKLSTFEMDIMEEMGIKEERTPVKSYWY
Q: Which MAPPIT interaction score (Sarm) does the source give for B3 here?
A: Its MAPPIT interaction score is 0.785.

B4: Pgam5 (protein)
chain: MRKLTSFVCGTGAGLAAYYLQRLRDPQTVVQNSWTHSDKPVDPWALWDTNWDCREPRALVRPLRNSQPEEENRYNAELEKAKAKKARHIILVRHGEYLDVGDSDDTHHLTERGRKQAEFTGKRLCELGIKWDKVVASTMVRAQETSDIILKQIDFEKEKVVNCAFLREGAPIPPQPPVGHWKPEASQFLRDGSRIEAGFRRYFHRAYPDQEKESYTLIVGHGNVIRYFVCRALQFPAEGWLRININHASITWLTISPSGNVSIKYLGDSGFMPAELLTNRIPRDVKNVV
Q: B4 was tested. Which MAPPIT interaction score (Sirt2) did it give?
A: The MAPPIT interaction score was 0.996.

B5: CG7137 (protein)
chain: MKPFEVPPWEEGADIIEFEPVNPSGNGVAAKKKPKKKKPKKKKAAVPNENLNVNKAAEKFTYRQGRGPLAPPQDSSDDDYEDVEDGIRAMHKVKSGRIEKQRPPTQATKGGKKELKLKPELAQAALEAMEATSSTTPAANSLASKLQSELLGGRFRYINEQLYSTTSRKAEALFRKDSSAFEAYHAGYRQQVEKWPINPLNRIIKTIKKIPKTAIIGDFGCGEGKLAQSVPNKVYSMDLVAARSDIIACNITDTPLQARTLDVAVYCLSLMGTDLNEFFLEANRVLKLHGTVYIAEIQSRFQDVREFVRCLNACGFDLNKKDVAVNYFYFFQFKKMRHVPKNTKMKAFSLKPCLYRKR
Q: B5 was tested. Which MAPPIT interaction score (Sas10) did it give?
A: Its MAPPIT interaction score is 0.356.

Q: What about the MAPPIT interaction score (grau) of the same binder?
A: Its MAPPIT interaction score is 0.26.

B6: ord (protein)
chain: MYGETTLNKNHVIKFIKLKINNCLGCDEVEINFSKADNVHIIIYSLVTDMAKDLPAVTPVAQAILLLCSLTYPDSDSLETIPQLKIGKGSVSMSFKVYPVNKEEETEPESESDLDEGPSTSKQALERMVQRAERKAKEASTRNVHSKGIYVNVERRFDMYFALDTVSYYINGGKRQSCPLPEFHAKFFVRPQHSINLLRQLHEKCSGNWLKVIQSDGDGDAFKKFKDPDSPFETFVKLFESNPIKPNDMMGKLAKTCLHVNEAVRLTEREFILEVFNQVRHIFEYITAQEYTVWFLVPCLGDKDQLRSKTLEDFDLTKVRTSIRRAGDTSNIWWDHTDHNIKDILLVAFQLDLATHVNQSVLVISHLETLAEFSTMQYVTAFFMNDFYAKKNTEPKWICHRYLERIIDVALFLGVIVIIEYPSAFTLLQEGRHLIKCFQKENADSSRTSQWEIFEDVVKENESDLEFLKEAVGKVQQNV
Q: For B6, which MAPPIT interaction score (Sce) is on record?
A: Its MAPPIT interaction score is 2.19.

B7: Pka-R2 (protein)
chain: MSSDSSRRIQVPEELKEVLLQFSISFLVEQPPDVIDYAVEYFTKLQSERPSVSHTDQSTDDQLSVNSQDADAEPPVMASSRRKSVFAEAYDPEADDDDDGATAVFPKTDEQRARLVESVKNVLLFRSLEKEQMNQVLDAMFERKVQPGDFIIRQGDDGDNFYVIESGVYKVYINDKHINTYNHTGLFGELALLYNMPRAATVQAETSGLLWAMDRQTFRRILLKSAFRKRKMYEELLNSVPMLKALQNYERMNLADALVSKSYDNGERIIKQGDAADGMYFIEEGTVSVRMDQDDAEVEISQLGKGQYFGELALVTHRPRAASVYATGGVVKLAFLDVKAFERLLGPCMDIMKRNIDDYESQLVKIFGSKNNITDTR
Q: How did the MAPPIT interaction score (Shmt) turn out when B7 was run?
A: Its MAPPIT interaction score is 0.452.

B8: Pep (protein)
chain: MVSVKVNGNPQNRLVNNAKVNGNMAFRGNQNRNRNFGGGNNNYGGPMGANRMGGMNMSPWESQNPGGGQFGNNMRQGGGQMNAQAINLANNLLNNLFRNQNPPSLLDLPRGGGGMGNRNQRGGPMVSRGGGAGNRLNNRRGQGGGFQNRGATGSGPKPPPKQGGGGIRKQNAFDRAKKLLAKNANQNKKKEPTPGEKKIESPTKESPYASVPNDMFYCHLCKKHMWDANSFENHIKGRTHLMMREGIEESYRLKANMIRQEAKIAEQLKSIEFDRLKRMGKSKQRQLDYCTMCDLNFHGHISTHRKSEGHLQLKKFLHPKCIECNKEFATRIDYDTHLLSAEHLKKAAENNTKVGERKRQTLPISTEEEETRDLRLPQKRKKKPVKKEGEAADGEAKKEGAGDGEGAEGDEAEGEEAKEGEEAADETKEGDELNESQEEEEVALPVDPEDCILDFNDGDEIPSEVDTRLPKYNWQRAVGPGLISKLECYECSVCSKFFDTEVTAEIHSRTATHHRNFLKFINEKSSDTKIAQKRAAAALEENERKKRKVEEAEAPAAEGAAEETTEGAEGELYDPSEATGDDEDVEMVDDNAEGEGEGEGDEEAEAEVEEDGAGQDNGEEEMEAQEEEGQEGEQEPEPEPAPVQTPAPAEPAPPAKTPAKTPTKAAAPAAVASPAAAATSADASPSPAKKATPARAAAGAKATPQRQRARGRYNRY
Q: What does the source list for B8?
A: MAPPIT interaction score (Sid): -0.865; MAPPIT interaction score (Xbp1): -0.182
